The supplement of paper PMC4723716

Tested on: Plasmodium falciparum NF54 gametocytes
Test: viability index relative to DMSO control (fraction); higher = less gametocyte killing
Settings: 12.5 µM, incubation time: 72 h
Method in brief: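 P. falciparum NF54 gametocytes of each stage (I–V), in serum-containing medium (0.50% gametocytemia, 1.25% hematocrit, 40 µl), were incubated with compound at 12.5 µM in 384-well plates for 72 hr at 37°C under low oxygen. Wells received 5 µl of 5 µM MitoTracker Red CMXRos for 20 min. Then 5 µl was moved into 40 µl of 500 nM dye in serum-free medium and imaged after 30 min (three fields). The viability index was the gametocyte particle count divided by the plate mean of DMSO wells.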

[1] = gametocyte stage: Stage I viability index
[2] = gametocyte stage: Stage II viability index
[3] = gametocyte stage: Stage III viability index
[4] = gametocyte stage: Stage IV viability index
[5] = gametocyte stage: Stage V viability index

Structure (SMILES) | viability index [1] | viability index [2] | viability index [3] | viability index [4] | viability index [5]
CCOC(=O)c1c(C)n(-c2ccc(Cl)cc2)c2ccc(OC(=O)C=Cc3ccccc3)cc12 | 0.708 | 0.792 | 1.01 | 0.964 | 0.978
Cc1ccc(NC(=O)Nc2cccc(Cl)c2)cc1F | 0.64 | 0.599 | 0.832 | 0.827 | 0.582
CCCN(CCC)CCCNC(=O)c1cc2c(-c3ccc(OC)c(OC)c3)nn(C)c2s1 | 0.302 | 0.754 | 0.996 | 0.954 | 0.868
COc1ccc(Nc2nc(NCc3ccccc3)c3ccccc3n2)cc1 | 0.0331 | 0.107 | 0.562 | 0.593 | 0.286
c1ccc(CNc2nc(Nc3ccccc3)nc3ccccc23)cc1 | 0.0367 | 0.211 | 0.586 | 0.563 | 0.481
Cc1cc(N2CCN(C3CCCC3)CC2)n2c(nc3ccccc32)c1C#N | 0.833 | 0.875 | 1.15 | 1.02 | 1
CC1CCN(Cc2c(O)ccc3cc(-c4nc5ccccc5s4)c(=O)oc23)CC1 | 0.706 | 0.705 | 0.925 | 0.864 | 1
CCn1c(SCC(=O)Nc2cc(C(F)(F)F)ccc2Cl)nc2ccccc2c1=O | 0.787 | 0.953 | 1.17 | 1.14 | 1.03
O=C1c2ccccc2-c2nnc(-c3ccc(Br)cc3)cc21 | 0.844 | 0.875 | 0.783 | 0.873 | 0.87
COC(=O)c1ccc(C2C3=C(O)CC(c4ccc(F)cc4)CC3=Nc3ccccc3N2C(=O)c2ccccc2)cc1 (stereo not given) | 0.00524 | 0.005 | 0.0149 | 0 | 0
COc1ccc(Nc2cc(C)nc(NCc3ccccc3)n2)cc1 | 0.0594 | 0.319 | 0.487 | 0.589 | 0.481
CCn1nc(-c2ccc(C(=O)OC)cc2)nc2c(=O)n(C)c(=O)nc1-2 | 0.15 | 0.284 | 0.103 | 0.0365 | 0.044
COc1ccc(C2NCCc3c2[nH]c2ccccc32)cc1CN1CCN(c2ccc(F)cc2)CC1 (stereo not given) | 0.0297 | 0.0183 | 0.0204 | 0.0222 | 0.0519
CCN(CC)c1cc(C)c2cc(NC(=O)c3cccc(OC)c3)ccc2n1 | 0.154 | 0.563 | 0.864 | 0.967 | 1.01
CC(C)(C)c1ccc(C(=O)Nc2c3c(nn2-c2cccc(Cl)c2)CSC3)cc1 | 0.469 | 0.508 | 0.825 | 0.747 | 0.701
CCOc1cc2c(cc1OCC)C(c1cc(Cl)ccc1O)NCC2 (stereo not given) | 0.0411 | 0.0883 | 0.488 | 0.532 | 0.675
Cc1ccc(Nc2nc(N)c3ccccc3n2)cc1Cl | 0.0341 | 0.49 | 0.695 | 0.753 | 0.481
Fc1ccc2[nH]c3c(NCCCN4CCOCC4)ncnc3c2c1 | 0.053 | 0.564 | 0.873 | 0.866 | 0.78
Cc1ccc(C)c(Cn2c(N3CCC(C(=O)NCc4cccs4)CC3)nc3ccccc32)c1 | 0.741 | 0.378 | 0.438 | 0.342 | 0.221
Cn1c(=O)c2cc(C(=O)NCCCN3CCCCCC3)sc2c2ccccc21 | 1.01 | 0.857 | 0.926 | 0.957 | 0.725

Structure (SMILES) | viability index [1] | viability index [2] | viability index [3] | viability index [4] | viability index [5]
O=C(Nc1ccc(Cl)cc1)N1CCN(c2ccc3nncn3n2)CC1 | 0.865 | 1.02 | 1.15 | 1.14 | 1.11
CCOC(=O)c1c(C)n(-c2ccccc2)c2ccc(OC(=O)c3cc(OC)c(OC)c(OC)c3)cc12 | 1.05 | 0.724 | 0.947 | 0.987 | 1.05
CN1CCN(c2ncnc3c2[nH]c2ccc(Cl)cc23)CC1 | 0.263 | 0.577 | 0.92 | 1.04 | 0.935
CCOc1cc(Br)c(C(C)NC(=O)c2cccc(OC)c2)cc1OCC (stereo not given) | 0.465 | 0.412 | 0.58 | 0.748 | 0.648
COc1ccc2c(c1)OC(O)(C(F)(F)C(F)(F)F)CC2=O (stereo not given) | 0.676 | 0.929 | 1.15 | 0.97 | 1.11
CCc1c(C)c(=N)c2ccccc2n1C | 0.725 | 1.01 | 1.24 | 0.988 | 0.791
O=C(Nc1ccc(C23CC4CC(CC(c5ccccc5)(C4)C2)C3)cc1)c1cccs1 | 0.939 | 0.824 | 0.986 | 0.744 | 1.14
N=c1c2ccccc2nnn1-c1cccc(C(F)(F)F)c1 | 0.988 | 0.714 | 1.02 | 0.785 | 0.87
COc1cccc(NC(=O)[C@H](C(C)C)n2c(=O)[nH]c3ccccc3c2=O)c1 | 0.0552 | 0.0213 | 0.0736 | 0.286 | 0.341
O=c1cc(NC2CCN(CCCc3ccccc3)CC2)c2cc(Cl)ccc2o1 | 0.028 | 0.408 | 0.815 | 0.848 | 0.675
Cc1cc(C)c2c(c1)OCN(Cc1ccccc1Cl)C2 | 0.0442 | 0.13 | 0.569 | 0.663 | 0.615
CCCCCC(=O)N1c2ccccc2N=C2CC(c3ccc(OC)c(OC)c3)CC(O)=C2C1c1ccc(C(F)(F)F)cc1 (stereo not given) | 0.0365 | 0.0251 | 0.0919 | 0.219 | 0.429
O=C(Nc1ccccc1O)c1ccc(Oc2cccc(C(=O)Nc3ccccc3O)c2)cc1 | 0.00331 | 0.161 | 0.434 | 0.456 | 0.462
Cc1ccc(Cn2c(N3CCC(C(=O)NCc4cccs4)CC3)nc3ccccc32)cc1 | 0.593 | 0.289 | 0.545 | 0.544 | 0.308
CCN(CC)CCNc1ccnc2cc(Cl)ccc12 | 0.0376 | 0.295 | 0.789 | 0.726 | 0.626
CCN(CC)CCCNc1nc(-c2ccc(Cl)cc2)nc2ccccc12 | 0.693 | 0.751 | 1.01 | 0.903 | 0.956
CCOC(=O)c1cn(CC)c2cc(N(C)CCc3ccc(OC)c(OC)c3)c(F)cc2c1=O | 0.63 | 0.723 | 0.912 | 0.827 | 0.923
COc1ccc2nc(C)cc(Nc3cccc(O)c3)c2c1 | 0.105 | 0.564 | 0.896 | 0.991 | 1.1
CCC(O)c1ccc(Br)cc1NC(=O)c1cccc(Cl)c1 (stereo not given) | 0.0243 | 0.196 | 0.598 | 0.729 | 0.582
COc1cc2c3cc1Oc1c(OC)c(OC)cc4c1C(Cc1ccc(O)c(c1)Oc1ccc(cc1)CC3N(C)CC2)N(C)CC4 (stereo not given) | 0.25 | 0.465 | 0.592 | 0.528 | 0.468

Structure (SMILES) | viability index [1] | viability index [2] | viability index [3] | viability index [4] | viability index [5]
OCCNc1nc(Nc2ccc(Cl)c(Cl)c2)nc2ccccc12 | 0.0254 | 0.246 | 0.665 | 0.484 | 0.442
COc1ccc(C=C2SC(Nc3ccc(F)cc3)=NC2=O)c(OC)c1 | 0.76 | 0.669 | 0.676 | 0.646 | 0.558
COc1ccc(C)c2sc(N(Cc3cccnc3)C(=O)c3ccc(C#N)cc3)nc12 | 0.441 | 0.704 | 0.95 | 0.794 | 1.01
OC(Cn1nnc2ccccc21)Cn1c2ccc(Br)cc2c2cc(Br)ccc21 (stereo not given) | 0.634 | 0.684 | 1.04 | 0.972 | 1.21
CCOc1ccccc1CNC(=O)C1c2ccccc2C(=O)N(CC(C)C)C1c1cccs1 (stereo not given) | 0.579 | 0.549 | 0.795 | 0.793 | 1.08
COCCn1c(C)nc2ccccc2c1=O | 0.825 | 0.879 | 0.733 | 0.711 | 0.418
Cc1ccc(S(=O)(=O)c2c(COC(=O)c3cccc(C)c3)c(-c3ccccc3)nn2C)cc1 | 0.982 | 0.881 | 0.943 | 0.769 | 0.922
COc1cc(C(=O)ON=C(N)Cc2cccc3ccccc23)cc(OC)c1OC | 0.0175 | 0.0391 | 0.157 | 0.12 | 0.0909
O=C(Nc1ccc(-c2nc3ccccc3[nH]2)cc1)c1ccc(Cl)c(Cl)c1 | 0.129 | 0.564 | 0.894 | 0.978 | 0.727
Cc1ccc(-c2cc(C(=O)Nc3ccc(S(=O)(=O)N4CCCCC4)cc3)[nH]n2)c(O)c1 | 0.453 | 0.939 | 0.973 | 1.09 | 0.967
O=C1C2=C(Nc3ccccc3SC2c2ccccc2)c2ccccc21 (stereo not given) | 0.678 | 0.794 | 0.742 | 0.623 | 0.662
CC1CCN(Cc2ccc(NC(=O)c3cc4ccc5cccnc5c4[nH]3)cc2)CC1 | 0.265 | 0.505 | 0.902 | 0.954 | 0.769
COc1ccc(CN2CCCC(C(=O)c3ccc(C(F)(F)F)cc3)C2)c(O)c1 (stereo not given) | 0.049 | 0.0866 | 0.365 | 0.554 | 0.779
COc1ccc(NC(=O)C2c3ccccc3C(=O)N(CC(C)C)C2c2cccs2)cc1Cl (stereo not given) | 0.0453 | 0.00483 | 0.0636 | 0.24 | 0.11
COc1cc(SC)ccc1C(=O)N1CCCC(C)C1 (stereo not given) | 0.982 | 0.96 | 1.17 | 1.16 | 1.18
CC1CC2=C(CC1CNCCCN(C)C)C(C)(C)CCC2 (stereo not given) | 0.383 | 0.362 | 0.48 | 0.468 | 0.312
Oc1c(CN2CCN(c3ccccc3F)CC2)cc(Br)c2cccnc12 | 0.0376 | 0.0566 | 0.0353 | 0.0253 | 0.026
O=C(Nc1ccc(F)c(Cl)c1)Nc1ccc(Cl)c(Cl)c1 | 0.0409 | 0.0309 | 0.0835 | 0.17 | 0.165
CCOc1ccccc1NC(=O)CN1CCN(C(=O)c2ccco2)CC1 | 1.06 | 1 | 1.07 | 0.959 | 1.1
Cc1cc(Nc2ccc(Cl)cc2)n2nc(C(F)(F)F)nc2n1 | 0.957 | 0.975 | 1.03 | 0.97 | 1
